# From the supplement of paper PMC8285479
# “And” between values parts separate entries of the source, which are not always exact repeats. Identical values can stand only once. Counter-ions that a name gives are not always drawn. ± gives the standard deviation of the averaged measurements. Over roughly 1,900 compounds, “normalised cell viability (NPI; 0 = phenylarsine oxide control, 1 = DMSO control)” has its median near 1; the lowest 2% begin near 0.039. The sample as a whole holds a higher share of the lowest values than the screen did.
# System: NCI-H1944
# Assay: normalised cell viability (NPI; 0 = phenylarsine oxide control, 1 = DMSO control) (fraction of DMSO control); NCI-H1944 is a non-small cell lung cancer line; higher = more viable cells (less compound toxicity)
# Details: 6 days
# [1] = glucocorticoid arm: hydrocortisone 2.75 uM co-treatment, compound 1 µM
# [2] = glucocorticoid arm: hydrocortisone 2.75 uM co-treatment, compound 5 µM
# [3] = glucocorticoid arm: hydrocortisone 2.75 uM pre-treated 2 days and continued, compound 1 µM
# [4] = glucocorticoid arm: hydrocortisone 2.75 uM pre-treated 2 days and continued, compound 5 µM
# [5] = glucocorticoid arm: vehicle, compound 1 µM
# [6] = glucocorticoid arm: vehicle, compound 5 µM
# 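Note: CTB read-out in 384-well plates, triplicate wells, NPI normalised per plate against 1 µM phenylarsine oxide (0) and 0.1% DMSO (1) controls.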
SMILES,normalised cell viability [1],normalised cell viability [2],normalised cell viability [3],normalised cell viability [4],normalised cell viability [5],normalised cell viability [6]
CCCCC#Cc1nc(N)c2ncn([C@@H]3O[C@H](C(=O)NCC)[C@@H](O)[C@H]3O)c2n1,1.01 ± 0.015,0.979 ± 0.011,1.007 ± 0.0058,1.01 ± 0.014,1.01,1.003 ± 0.0058
O=c1[nH]cc(F)c(=O)[nH]1 [5-Fluorouracil],0.98 ± 0.002,0.766 ± 0.0085,0.981 ± 0.012,0.984 ± 0.015,0.9837 ± 0.0084,0.729 ± 0.03
O=c1[nH]cc(F)c(=O)[nH]1 [5-Fluorouracil; Fluorouracil],1.043 ± 0.0058,0.706 ± 0.037,1.01 ± 0.015,0.838 ± 0.011,0.971 ± 0.0044,0.522 ± 0.032
CN(C(Cc1ccc(OS(=O)(=O)c2cccc3cnccc23)cc1)C(=O)N1CCN(c2ccccc2)CC1)S(=O)(=O)c1cccc2cnccc12 (stereo unspecified),1.02 ± 0.011,0.993 ± 0.015,1.007 ± 0.0058,0.974 ± 0.029,1.01,1.01
CN1CC[C@@H](c2c(O)cc(O)c3c(=O)cc(-c4ccccc4Cl)oc23)[C@@H]1CO,0.183 ± 0.011,0.031 ± 0.004,0.601 ± 0.026,0.0698 ± 0.0051,0.0431 ± 0.0039,0.00913 ± 0.002
CN1CC[C@H](c2c(O)cc(O)c3c(=O)cc(-c4ccccc4Cl)oc23)[C@H](O)C1 [Flavopiridol (Alvocidib)],0.0613 ± 0.0073,0.0242 ± 0.0072,0.109 ± 0.015,0.0932 ± 0.025,0.0171 ± 0.0043,0.00703 ± 0.0012
CN1CC[C@H](c2c(O)cc(O)c3c(=O)cc(-c4ccccc4Cl)oc23)[C@H](O)C1 [Flavopiridol hydrochloride],0.0447 ± 0.0058,0.0238 ± 0.0012,0.066 ± 0.0098,0.0883 ± 0.016,0.0103 ± 0.0015,0.00802 ± 0.0019
COc1ccc(CCN(C)CCCC(C#N)(c2cc(OC)c(OC)c(OC)c2)C(C)C)cc1OC (racemic) [(±)-Methoxyverapamil hydrochloride],1.007 ± 0.0058,0.998 ± 0.039,1.01 ± 0.01,1.01 ± 0.019,0.9847 ± 0.0042,0.999 ± 0.018
Cc1cnc(NC(=O)Nc2cc(Br)c(C)cc2OC[C@@H]2CNCCO2)cn1,1.03 ± 0.015,0.827 ± 0.041,1.04 ± 0.015,1.04 ± 0.011,0.776 ± 0.01,0.334 ± 0.027
CCCCCCCCCCCCCCCc1cccc(OCC)c1C(=O)Nc1ccc(Cl)c(C(F)(F)F)c1,1.01 ± 0.014,1.01 ± 0.011,1.01 ± 0.02,1.02 ± 0.016,0.9997 ± 0.0097,1 ± 0.0054
N#C[C@@H]1CCCN1C(=O)CNC12CC3CC(CC(O)(C3)C1)C2 [Vildagliptin (LAF-237)],0.994 ± 0.0087,1 ± 0.011,0.9973 ± 0.0046,1.004 ± 0.01,0.998 ± 0.012,1.01
CN1CCN(S(=O)(=O)c2ccc(-c3cnc(N)c(C(=O)Nc4cccnc4)n3)cc2)CC1,1.113 ± 0.011,1.2 ± 0.015,1.1 ± 0.011,1.1 ± 0.021,0.743 ± 0.0076,0.959 ± 0.021
Cc1c(CN2CCN(C(=O)[C@H](C)O)CC2)sc2c(N3CCOCC3)nc(-c3cnc(N)nc3)nc12,0.631 ± 0.017,0.433 ± 0.034,0.59 ± 0.02,0.399 ± 0.076,0.757 ± 0.035,0.552 ± 0.033
COc1ccc(-c2nc(N3CCOCC3)c3sc(CN(C)c4ncc(C(=O)NO)cn4)cc3n2)cn1,0.00442 ± 0.0038,0.00164 ± 0.00085,0.0384 ± 0.044,0.00149 ± 0.001,0.00371 ± 0.0034,0.000104 ± 0.00053
CS(=O)(=O)N1CCN(Cc2cc3nc(-c4cccc5[nH]ncc45)nc(N4CCOCC4)c3s2)CC1,1.02 ± 0.022,1.05 ± 0.015,1.02 ± 0.011,1.05 ± 0.015,0.998 ± 0.012,1.005 ± 0.0087
C[C@H]1c2cccc(O)c2C(O)=C2C(=O)[C@]3(O)C(O)=C(C(N)=O)C(=O)[C@@H](N(C)C)[C@@H]3[C@@H](O)[C@@H]21 [Doxycycline HCl],0.994 ± 0.007,0.986 ± 0.026,0.9957 ± 0.0031,0.99 ± 0.006,0.9947 ± 0.0025,1 ± 0.015
NCC(O)C1CCCCCCC1 (stereo unspecified) [2-Cyclooctyl-2-hydroxyethylamine hydrochloride],0.987 ± 0.012,0.971 ± 0.016,0.998 ± 0.013,0.972 ± 0.02,0.9697 ± 0.0015,0.9663 ± 0.0085
CCC(=O)NCC[C@@H]1CCc2ccc3c(c21)CCO3 [Ramelteon],1 ± 0.018,1.01 ± 0.011,1.006 ± 0.0069,1.01 ± 0.019,0.9943 ± 0.009,0.9933 ± 0.0061
Nc1nc(Cl)nc2c1ncn2[C@H]1C[C@H](O)[C@@H](CO)O1 [Cladribine],0.0575 ± 0.013,0.0436 ± 0.0033,0.169 ± 0.0085,0.1867 ± 0.0011,0.0131 ± 0.0023,0.0121 ± 0.0031
Nc1nc(Cl)nc2c1ncn2[C@@H]1O[C@H](COP(=O)(O)OP(=O)(O)OP(=O)(O)O)[C@H](O)C1O (stereo partly specified) [2-Chloroadenosine triphosphate tetrasodium],0.992 ± 0.0076,0.818 ± 0.041,0.988 ± 0.018,0.917 ± 0.019,0.987 ± 0.0044,0.981 ± 0.0056
Nc1ncnc2c1ncn2[C@@H]1O[C@H](CO)[C@@H](O)[C@H]1O [Adenosine],0.9973 ± 0.0046,1.01 ± 0.01,0.995 ± 0.015,0.987 ± 0.019,1 ± 0.015,1.003 ± 0.0058
Nc1ncn([C@H]2C[C@H](O)[C@@H](CO)O2)c(=O)n1 [5-Aza-2'-deoxycytidine],1.087 ± 0.0058,1.12 ± 0.05,1.07 ± 0.01,1.09 ± 0.015,0.581 ± 0.051,0.296 ± 0.027
Nc1nc(Cl)nc2c1ncn2[C@@H]1O[C@H](CO)[C@@H](O)[C@H]1O [2-Chloroadenosine],0.998 ± 0.013,0.982 ± 0.011,0.998 ± 0.011,0.974 ± 0.052,0.9847 ± 0.0078,0.9883 ± 0.0078
Nc1ncn([C@H]2C[C@H](O)[C@@H](CO)O2)c(=O)n1 [Decitabine],1.1 and 1.06,–,1.08 and 1.05,–,–,–
Nc1ncn([C@H]2C[C@H](O)[C@@H](CO)O2)c(=O)n1 [5-Aza-2'-deoxycytidine; Decitabine],1.073 ± 0.0058,1.15 ± 0.026,1.07 ± 0.01,1.1 ± 0.02,0.204 ± 0.009,0.22 ± 0.021
Nc1nc(Cl)nc2c1ncn2[C@@H]1O[C@H](CO)[C@@H](O)[C@@H]1F [Clofarabine],0.124 ± 0.015,0.146 ± 0.0052,0.341 ± 0.017,0.302 ± 0.017,0.0363 ± 0.0032,0.0483 ± 0.0032
CN(C)CCOc1ccc(-c2nc(-c3ccncc3)c(-c3ccc4c(c3)CC/C4=N\O)[nH]2)cc1,1.103 ± 0.0058,1.16 ± 0.032,1.07 ± 0.011,1.11 ± 0.021,1.013 ± 0.0058,1 ± 0.05
O=[N+]([O-])c1ccc(CSc2ncnc3c2ncn3[C@@H]2O[C@H](CO)[C@@H](O)[C@H]2O)cc1 [S-(4-Nitrobenzyl)-6-thioinosine],0.9813 ± 0.0047,0.968 ± 0.027,0.987 ± 0.018,0.996 ± 0.059,0.9973 ± 0.0046,0.9917 ± 0.0097
Nc1c(O)cc(O)cc1C=Cc1ccc(O)cc1 [Aminoresveratrol sulfate],1 ± 0.015,1.01 ± 0.02,1.01 ± 0.015,1.01 ± 0.014,0.9937 ± 0.0027,1.01 ± 0.012
CC(C)C(=O)Oc1ccc(CO)cc1[C@H](CCN(C(C)C)C(C)C)c1ccccc1 [Fesoterodine Fumarate],1.002 ± 0.0076,0.966 ± 0.019,1 ± 0.025,0.984 ± 0.04,1.001 ± 0.009,1 ± 0.016
